Results on 11 compounds are retold here after PubChem BioAssay.

In experiment [1] the test system is Wnt5a (protein binding on small-molecule microarray). Put plainly: small molecules binding Wnt5a protein – biophysical, small-molecule microarray, 635/667 nm fluorescence, primary screen (AID 1142).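 Also: fluorescence read at 667 nm with signal to noise per printed feature.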 The note with it: 635 nm fluorescence, higher = more signal.
A short description of experiment [2]: ATP-based viability of Huh7 replicon cells – cell-based, CellTiter-Glo luminescence, basal, 48 h, cytotoxicity control for HCV replication inhibitor project, primary screen (AID 1143).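 Also: Huh7 hepatoma cells carrying a hepatitis C replication reporter with no stimulus; test concentration not given here.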 As to conditions: higher = more signal, called active from +8 up or from −8 down. Background: A replicon is a self-replicating genome or part of one, used to study replication in cells.

A short description of experiment [3]: Pseudomonas biofilm growth suppression – PAO1 strain, BacTiter-Glo luminescence, LB-PBS, primary screen (AID 1144). As to conditions: P. aeruginosa PAO1 biofilm, 12 h, higher = more signal.
Experiment [4] in a line: basal CRE-LacZ reporter activity in PC12 – cell-based, unstimulated, primary screen (AID 1145). As to conditions: no forskolin, luminescence, 4.5 h, higher = more signal, called active from +8 up or from −8 down.
The nature of experiment [5]: forskolin-driven CRE-LacZ activity in PC12 – cell-based, CRE-LacZ reporter, forskolin-stimulated, primary screen (AID 1146).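 Also: PC12 cells with 6xCRE LacZ reporter stimulated by forskolin 10 µM; beta-galactosidase reporter signal reflecting CREB driven transcription.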 As to conditions: luminescence, 4.5 h, higher = more signal, called active from +8 up or from −8 down.
The target in experiment [6] is Streptavidin (Streptomyces avidinii) (UniProt P22629). Put plainly: compounds binding control protein streptavidin – biophysical, small-molecule microarray, 635/667 nm fluorescence, artefact control for SMM compound annotation, primary screen (AID 1147).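 Also: signal reflects streptavidin binding to arrayed compounds as a control protein.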 The note with it: higher = more signal.
Chain of Streptavidin (Streptomyces avidinii) (P22629 whole entry, looked up): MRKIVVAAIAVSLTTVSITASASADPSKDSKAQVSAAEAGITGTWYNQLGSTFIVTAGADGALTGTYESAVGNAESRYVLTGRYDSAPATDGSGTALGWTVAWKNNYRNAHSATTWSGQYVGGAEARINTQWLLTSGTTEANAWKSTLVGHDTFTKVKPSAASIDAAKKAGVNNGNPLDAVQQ
A short description of experiment [7]: probe aInhba binding on compound microarray – biochemical, small-molecule microarray, 635/667 nm fluorescence, primary screen (AID 1148).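 Also: score merges 667nm spot fluorescence with signal-to-noise for antibody binding to printed compounds.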 As to conditions: higher = more signal.
In experiment [8] the target is Torsin-1A (Homo sapiens) (UniProt O14656). Put plainly: TOR1A wild-type binding on microarray – cell lysate, small-molecule microarray, lysate, 635/667 nm, primary screen (AID 1149). The note with it: COS7 hTOR1A-WT lysate, 635 nm fluorescence, higher = more signal.
Chain of Torsin-1A (Homo sapiens) (O14656 whole entry, looked up): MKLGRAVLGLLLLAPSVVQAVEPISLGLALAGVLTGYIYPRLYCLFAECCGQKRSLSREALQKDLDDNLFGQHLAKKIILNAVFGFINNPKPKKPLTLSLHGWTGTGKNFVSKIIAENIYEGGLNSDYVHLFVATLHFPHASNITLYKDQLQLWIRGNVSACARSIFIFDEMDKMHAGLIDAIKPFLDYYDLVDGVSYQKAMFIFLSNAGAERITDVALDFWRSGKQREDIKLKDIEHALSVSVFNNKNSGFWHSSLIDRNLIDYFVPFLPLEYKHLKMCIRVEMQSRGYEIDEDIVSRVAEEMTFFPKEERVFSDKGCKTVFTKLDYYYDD
For experiment [9] the target is unchanged. In words: torsin A mutant lysate binding on microarrays – cell lysate, small-molecule microarray, COS7 lysate, 635/667 nm fluorescence, primary screen (AID 1150).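 Also: score pools 667 nm emission and signal to noise measuring lysate protein binding.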 The note with it: COS7 hTOR1A mutant lysate, 635 nm fluorescence, higher = more signal.
Experiment [10] relates to Sonic hedgehog protein (Shh). Put plainly: Sonic hedgehog microarray binding compounds – biochemical, small-molecule microarray, 635/667 nm fluorescence, primary screen (AID 1151).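 Also: Shh protein binding to compounds spotted on small-molecule microarray slides; score combines spot fluorescence intensity with signal-to-noise across triplicate slides.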 As to conditions: 635 nm fluorescence, higher = more signal.

Active and inactive are the calls of the source. Unless noted, no rule for the calls is given here.

On to `CCOC(=O)C1=C[C@@H](c2ccccc2)N(S(=O)(=O)c2ccc(C)cc2)[C@H]1c1ccccc1Cl`, for which the composite z-score was 0.387 in experiment [1]; 1.6 in [6]; -0.0221 in [7]; 0.888 with Torsin-1A (Homo sapiens) [8]; 0.273 with Torsin-1A (Homo sapiens) [9]; 0.844 in [10]. In addition, the z-score was -3.97 (inactive) in experiment [2], 0.533 (inactive) in experiment [3], -0.312 (inactive) in [4] and 0.343 (inactive) in experiment [5].

On to `COc1ccc([Si](C)(C)[C@@H]2[C@@H](CC(=O)N(CCO)Cc3ccccc3)O[C@]3(C(=O)N(c4ccccc4)c4ccccc43)[C@H]2C)cc1`, for which the composite z-score is 0.272 in experiment [1]; 0.675 in experiment [6]; -0.125 in [7]; 0.555 with Torsin-1A (Homo sapiens) [8]; 0.3 with Torsin-1A (Homo sapiens) [9]; 1.17 in experiment [10]. The z-score is -7.08 (inactive) in [2], -0.334 (inactive) in experiment [3], 7.53 (inactive) in experiment [4] and -2.26 (inactive) in experiment [5].

For the compound `O=C(NCC(F)(F)F)[C@@H]1c2ccccc2C(=O)N(Cc2cc(F)cc(C(F)(F)F)c2)[C@H]1c1ccc(CO)cc1`, the composite z-score is -0.328 in [1]; -1.24 in experiment [6]; -0.128 in [7]; -1.73 in the experiment with Torsin-1A (Homo sapiens) [8]; -1.22 in the experiment with Torsin-1A (Homo sapiens) [9]; -1.09 in [10]. For the same compound, the z-score in experiment [2] was -1.77 (inactive); in experiment [3], -1.38 (inactive); in experiment [4], -0.529 (inactive); in [5] it was 0.861 (inactive).

As to `CCCC[C@@H]1C[C@H]1[C@@H](NC(=O)c1cccs1)c1ccc(C(F)(F)F)cc1`, the composite z-score in experiment [1] was -0.553; in experiment [6], 0.189; in experiment [7], -0.147; in the experiment with Torsin-1A (Homo sapiens) [8], -0.848; with Torsin-1A (Homo sapiens) [9] it was -0.589; in [10] it was 0.652. The z-score in experiment [2] was -0.368 (inactive); in [3], 0.195 (inactive); in experiment [4], 0.962 (inactive); in [5], 1.57 (inactive).

Turning to `COc1ccccc1CN1C(=O)c2ccccc2[C@@]2(Cc3ccccc3N(CC(F)(F)F)C2=O)[C@@H]1c1ccc(CO)cc1`, the composite z-score in experiment [1] is 0.0586; in experiment [6], 0.276; in experiment [7], 0.173; in the experiment with Torsin-1A (Homo sapiens) [8], -0.116; with Torsin-1A (Homo sapiens) [9], -0.33; in experiment [10], 0.53. Also, the z-score in experiment [2] was 0.338 (inactive); in experiment [3], 0.126 (inactive); in [4] it was 1.24 (inactive); in [5] it was -0.173 (inactive).

Take `CO[C@H]1O[C@H](CO)[C@@H](OC(=O)Nc2ccc3c(c2)OCO3)[C@H](OC(=O)c2cc3ccccc3[nH]2)[C@H]1OC(=O)c1cc2ccccc2[nH]1`: the composite z-score is 0.0957 in experiment [1]; 0.483 in experiment [6]; -0.128 in experiment [7]; 0.103 with Torsin-1A (Homo sapiens) [8]; -0.214 in the experiment with Torsin-1A (Homo sapiens) [9]; 0.458 in experiment [10]. Further, the z-score in experiment [2] is -2.92 (inactive); in [3], -1.37 (inactive); in [4] it was 1.03 (inactive); in experiment [5], -1.29 (inactive).

`[N-]=[N+]=NCc1ccccc1C[C@]1(C(N)=O)N=C(c2ccc(OCCCO)cc2)O[C@H]1c1ccccc1`: the composite z-score in experiment [1] is 0.0841; in experiment [6], 0.363; in experiment [7] it was 0.0227; in the experiment with Torsin-1A (Homo sapiens) [8] it was 0.851; with Torsin-1A (Homo sapiens) [9], 0.885; in [10], -1.23. The z-score was -3.8 (inactive) in experiment [2], -1.02 (inactive) in [3], 0.101 (inactive) in [4] and 0.0159 (inactive) in [5].

As for `CN1C(=O)C2C=CC(C(O)c3cccc4ccccc34)N(N3CCCCC3)C2C1=O` (stereo not given), the composite z-score in [1] stood at 0.156; in [6] it was 1.85; in experiment [7], 0.0582; in the experiment with Torsin-1A (Homo sapiens) [8], 0.613; in the experiment with Torsin-1A (Homo sapiens) [9], 0.781; in experiment [10] it was 0.169. Also, the z-score in [2] was 0.64 (inactive); in experiment [3], 0.32 (inactive); in experiment [4], -0.136 (inactive); in experiment [5], 0.0556 (inactive).

For `CCOc1cc(C(O)C2C=CC3C(=O)N(C)C(=O)C3N2Nc2ccccc2)ccc1O` (stereo not given), the composite z-score in experiment [1] was 0.297; in [6] it was 0.702; in [7] it was -0.0297; with Torsin-1A (Homo sapiens) [8], 0.526; with Torsin-1A (Homo sapiens) [9] it was 0.467; in [10] it was -0.485. For the same compound, the z-score in [2] was 0.559 (inactive); in [3], -0.947 (inactive); in experiment [4], 0.626 (inactive); in experiment [5] it was -0.276 (inactive).

In the case of `C=CCNC(=O)[C@H]1[C@@H]2C(=O)O[C@@H](c3ccccc3)[C@@H](c3ccccc3)N2[C@@H](c2ccc(O)cc2)[C@]12C(=O)Nc1ccc(C#CC3(O)CCCCCC3)cc12`, the composite z-score is -0.0118 in experiment [1]; 0.163 in experiment [6]; 0.0899 in experiment [7]; 0.935 in the experiment with Torsin-1A (Homo sapiens) [8]; 1.89 with Torsin-1A (Homo sapiens) [9]; 1.13 in experiment [10]. The z-score in experiment [2] was -1.11 (inactive); in experiment [3], -1.06 (inactive); in experiment [4], -0.0246 (inactive); in experiment [5], -0.301 (inactive).

On to `COc1ccc(NC(=O)O[C@H]2[C@H](OC(=O)Nc3ccccc3)[C@H](OC(=O)Nc3ccccc3)[C@@H](OC)O[C@@H]2CO)cc1`, for which the composite z-score was determined as 1.14 in experiment [1]; 0.0994 in experiment [6]; 0.398 in [7]; 0.97 in the experiment with Torsin-1A (Homo sapiens) [8]; 1.1 in the experiment with Torsin-1A (Homo sapiens) [9]; 1.44 in [10]. Moreover, the z-score in experiment [2] was -4.38 (inactive); in experiment [3] it was 0.643 (inactive); in [4] it was 0.204 (inactive); in [5], -1.05 (inactive).
